Test results: PubChem BioAssay (Tox21)
Results filed as inconclusive are left out. Where a call stands in place of a potency, no number is given. The source made the active and inactive calls. Unless noted, the call rests on the fitted dose curve; in most records, active means well fitted curve in the direction sought with a large enough effect in the repeat runs; inconclusive means weak or mixed curves; inactive means no such curve, though single readings can be large; an effect the other way counts as inactive or inconclusive.

Experiments:
[1] = qHTS assay to identify small molecule antagonists of the glucocorticoid receptor (GR) signaling pathway - cell viability counter screen (AID 720693); further: nearly all actives have a fitted effect of over 55% in size
[2] = qHTS assay for identifying genotoxic compounds that show differential cytotoxicity against isogenic chicken DT40 cell lines with known DNA damage response pathways - wild type cell line (AID 743012); further: nearly all actives have a fitted effect of over 60% in size; further: potency means the concentration at half of the fitted maximal effect
Outline: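 Luminescent ATP viability signal (CellTiter-Glo, 30 min RT) recorded after wild type DT40 cells were incubated with compounds for 40 h at 37 C/5% CO2.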

[3] = qHTS assay for identifying genotoxic compounds that show differential cytotoxicity against isogenic chicken DT40 cell lines with known DNA damage response pathways - Rev3 mutant cell line (AID 743014); further: nearly all actives have a fitted effect of over 55% in size; further: potency means the concentration at half of the fitted maximal effect
[4] = qHTS assay for identifying genotoxic compounds that show differential cytotoxicity against isogenic chicken DT40 cell lines with known DNA damage response pathways - Rad54/Ku70 mutant cell line (AID 743015); further: nearly all actives have a fitted effect of over 60% in size; further: potency means the concentration at half of the fitted maximal effect
[5] = qHTS assay to identify small molecule antagonists of the androgen receptor (AR) signaling pathway - cell viability counter screen (AID 743033; further: nearly all actives have a fitted effect of over 45% in size)
[6] = qHTS assay to identify small molecule antagonists of the androgen receptor (AR) signaling pathway using the MDA cell line - cell viability counter screen (AID 743041; further: nearly all actives have a fitted effect of over 45% in size)
Outline: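 Cytotoxicity counter screen: MDA-kb2 AR-luc cells, compound + R1881, 16 h, 37C, 0% CO2; CellTiter-Fluor added at 15.5 h, fluorescence read after 30 min.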

[7] = qHTS assay to identify small molecule antagonists of the thyroid receptor (TR) signaling pathway - cell viability counter screen (AID 743064); further: nearly all actives have a fitted effect of over 50% in size
Outline: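 In rat pituitary GH3.TRE-Luc reporter cells co-exposed to compound and 1 nM T3 for 23.5 h, cytotoxicity was assessed with CellTiter-Fluor in the same wells, read by fluorescence.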

[8] = qHTS assay to identify small molecule antagonists of the thyroid receptor (TR) signaling pathway (AID 743065); further: series mostly up to about 70 µM; nearly all actives have a fitted effect of over 55% in size
Outline: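 GH3.TRE-Luc rat pituitary cells (two TREs driving luciferase) were dosed with compound, then stimulated with 1 nM T3 (final) for 23.5 h at 37 C. ONE-Glo luminescence was the read-out, with CellTiter-Fluor fluorescence as the cytotoxicity counter-screen.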

[9] = tested on: thyroid hormone receptor (rat, GH3 cells); assay: qHTS assay to identify small molecule agonists of the thyroid receptor (TR) signaling pathway (AID 743066; calls by dose curve)
[10] = molecular target: Estrogen receptor (Homo sapiens) (UniProt P03372); assay: qHTS assay to identify small molecule antagonists of the estrogen receptor alpha (ER-alpha) signaling pathway (AID 743069; active means well fitted curve in the direction sought with a large enough effect in the signal ratio in the repeat runs, not every such curve was filed as active; the % refers to the signal ratio)
Outline: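 Beta-lactamase FRET fluorescence is read after 2 hr at room temperature with LiveBLAzer B/G substrate. Before that, ER-alpha-bla HEK293 cells sit 4 hr after plating, then receive compound plus 17beta-estradiol and incubate 18 hr at 37C.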

[11] = qHTS assay to identify small molecule antagonists of the estrogen receptor alpha (ER-alpha) signaling pathway - cell viability counter screen (AID 743074; calls by dose curve;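 further: HEK293 cells carrying ER-alpha-UAS-bla reporter stimulated with 17beta-estradiol; nearly all actives have a fitted effect of over 45% in size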)
[12] = molecular target: Estrogen receptor (Homo sapiens) (UniProt P03372); assay: qHTS assay to identify small molecule agonists of the estrogen receptor alpha (ER-alpha) signaling pathway (AID 743075; calls by dose curve;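 further: HEK293 GripTite cells with ER-alpha and UAS-driven beta-lactamase reporter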)
[13] = molecular target: Estrogen receptor (Homo sapiens) (UniProt P03372); assay: qHTS assay to identify small molecule agonists of the estrogen receptor alpha (ER-alpha) signaling pathway using the BG1 cell line (AID 743079); further: nearly all actives have a fitted effect of over 20% in size; further: potency means the concentration at half of the fitted maximal effect
[14] = qHTS assay to identify small molecule antagonists of the estrogen receptor alpha (ER-alpha) signaling pathway using the BG1 cell line (AID 743080; calls by dose curve;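 further: BG1 cells stimulated with 17beta-estradiol alongside compound; series mostly up to about 70 µM; nearly all actives have a fitted effect of over 25% in size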)
Outline: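 BG1Luc4E2, endogenous ER-alpha, 4xERE-luc; 5 d charcoal-stripped FBS, phenol red free; 24 h plating; cpd + 17beta-estradiol 21.5 h, 37 C/5% CO2; CellTiter-Fluor viability 30 min, then ONE-Glo luciferase 30 min RT.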

[15] = qHTS assay to identify small molecule antagonists of the estrogen receptor alpha (ER-alpha) signaling pathway using the BG1 cell line - cell viability counter screen (AID 743081);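 further: compound given together with 17beta-estradiol as the ER stimulus; series mostly up to about 70 µM; nearly all actives have a fitted effect of over 45% in size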
Aromatase (Homo sapiens) = Aromatase (Homo sapiens) (UniProt P11511); assay: qHTS assay to identify aromatase inhibitors (AID 743083); further: series mostly up to about 70 µM; nearly all actives have a fitted effect of over 55% in size
[16] = qHTS assay to identify aromatase inhibitors - cell viability counter screen (AID 743084)
[17] = molecular target: Androgen receptor (Homo sapiens) (UniProt P10275); assay: qHTS assay to identify small molecule antagonists of the androgen receptor (AR) signaling pathway (AID 743035; active means well fitted inhibition curve with a large enough effect in the signal ratio in the repeat runs, not every such curve was filed as active; the % refers to the signal ratio)
Outline: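 Quantitative HTS of the Tox21 10K library used HEK293 AR-UAS-bla cells stimulated with R1881 alongside compound for 16 h at 37C, followed by beta-lactamase FRET detection (LiveBLAzer B/G, 2 h, RT).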

[18] = molecular target: Androgen receptor (Homo sapiens) (UniProt P10275); assay: qHTS assay to identify small molecule agonists of the androgen receptor (AR) signaling pathway (AID 743036; active means well fitted activation curve with a large enough effect in the signal ratio in the repeat runs, with a control signal flat, not every such curve was filed as active; the % refers to the signal ratio)
Outline: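 Cell-based FRET reporter assay: HEK293 line with a UAS-beta-lactamase construct, compounds added in DMSO, 16 h exposure at 37C, then 2 h substrate step at room temperature and fluorescence intensity read.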

[19] = molecular target: Androgen receptor (Homo sapiens) (UniProt P10275); assay: qHTS assay to identify small molecule agonists of the androgen receptor (AR) signaling pathway using the MDA cell line (AID 743040; further: nearly all actives have a fitted effect of over 20% in size)
Outline: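 Luciferase read-out, ONE-Glo, 30 min RT. Cells: MDA-kb2 AR-luc, MMTV promoter with AR and GR response elements. Compound exposure 16 h, 37C, 0% CO2, after 5 h pre-incubation. qHTS agonist mode.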

Estrogen receptor (Homo sapiens), sequence (P03372 whole entry, looked up): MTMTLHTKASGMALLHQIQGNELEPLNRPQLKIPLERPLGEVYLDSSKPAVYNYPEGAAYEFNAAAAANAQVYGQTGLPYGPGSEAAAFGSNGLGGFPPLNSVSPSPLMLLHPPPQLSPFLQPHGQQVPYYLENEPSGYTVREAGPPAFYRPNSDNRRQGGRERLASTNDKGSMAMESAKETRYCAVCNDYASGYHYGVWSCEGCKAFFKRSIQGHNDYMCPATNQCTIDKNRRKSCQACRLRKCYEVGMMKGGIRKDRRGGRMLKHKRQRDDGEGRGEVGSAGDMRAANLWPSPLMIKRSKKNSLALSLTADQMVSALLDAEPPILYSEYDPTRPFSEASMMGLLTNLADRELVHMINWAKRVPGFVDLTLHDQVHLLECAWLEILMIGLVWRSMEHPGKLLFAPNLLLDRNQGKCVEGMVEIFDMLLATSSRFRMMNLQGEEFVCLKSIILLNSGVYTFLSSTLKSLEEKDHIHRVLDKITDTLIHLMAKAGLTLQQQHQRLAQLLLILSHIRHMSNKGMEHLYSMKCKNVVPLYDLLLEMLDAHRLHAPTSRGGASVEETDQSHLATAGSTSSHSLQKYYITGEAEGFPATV
Androgen receptor (Homo sapiens), sequence (P10275 whole entry, looked up): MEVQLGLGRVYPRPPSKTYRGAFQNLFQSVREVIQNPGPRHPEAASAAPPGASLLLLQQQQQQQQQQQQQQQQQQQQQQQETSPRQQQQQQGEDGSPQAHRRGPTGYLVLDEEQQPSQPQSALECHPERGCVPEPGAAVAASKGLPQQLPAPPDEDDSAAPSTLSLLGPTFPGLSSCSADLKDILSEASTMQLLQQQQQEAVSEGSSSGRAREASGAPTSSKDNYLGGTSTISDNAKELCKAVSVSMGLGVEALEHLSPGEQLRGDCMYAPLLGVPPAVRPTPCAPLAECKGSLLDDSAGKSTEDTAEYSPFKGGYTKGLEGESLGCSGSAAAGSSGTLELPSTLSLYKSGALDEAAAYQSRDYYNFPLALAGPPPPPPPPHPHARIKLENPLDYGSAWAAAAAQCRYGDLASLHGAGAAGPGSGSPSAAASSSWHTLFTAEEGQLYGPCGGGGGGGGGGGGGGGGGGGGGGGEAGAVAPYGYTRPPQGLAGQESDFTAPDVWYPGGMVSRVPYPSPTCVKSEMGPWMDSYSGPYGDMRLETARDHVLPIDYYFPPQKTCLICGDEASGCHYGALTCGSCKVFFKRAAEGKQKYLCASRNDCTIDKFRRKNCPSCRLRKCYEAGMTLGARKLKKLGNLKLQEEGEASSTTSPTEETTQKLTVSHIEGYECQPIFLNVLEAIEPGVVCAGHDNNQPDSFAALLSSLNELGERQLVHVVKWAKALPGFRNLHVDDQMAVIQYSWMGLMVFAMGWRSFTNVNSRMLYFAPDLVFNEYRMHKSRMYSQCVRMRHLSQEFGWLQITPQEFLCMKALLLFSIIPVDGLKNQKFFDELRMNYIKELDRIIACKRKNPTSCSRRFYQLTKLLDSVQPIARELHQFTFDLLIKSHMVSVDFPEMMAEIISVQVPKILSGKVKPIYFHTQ
Aromatase (Homo sapiens), sequence (P11511 whole entry, looked up): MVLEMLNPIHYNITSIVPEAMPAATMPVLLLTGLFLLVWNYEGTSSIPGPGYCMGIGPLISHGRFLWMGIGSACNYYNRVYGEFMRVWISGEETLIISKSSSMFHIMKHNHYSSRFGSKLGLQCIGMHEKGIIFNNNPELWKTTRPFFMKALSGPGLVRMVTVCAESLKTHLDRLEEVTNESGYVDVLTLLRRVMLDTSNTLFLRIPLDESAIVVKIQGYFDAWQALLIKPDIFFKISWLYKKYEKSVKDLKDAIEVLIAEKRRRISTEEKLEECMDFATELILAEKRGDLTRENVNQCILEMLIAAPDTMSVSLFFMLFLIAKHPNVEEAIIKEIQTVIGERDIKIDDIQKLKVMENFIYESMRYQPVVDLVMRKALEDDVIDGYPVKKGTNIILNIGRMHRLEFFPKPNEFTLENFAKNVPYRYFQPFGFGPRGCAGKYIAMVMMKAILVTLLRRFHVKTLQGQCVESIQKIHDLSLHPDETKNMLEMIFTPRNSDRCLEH

Compound	outcome [1]	Potency [2]	Potency [3]	Potency [4]	outcome [5]	outcome [6]	Potency [7]	Potency [8]	Potency [9]	outcome [10]	Potency [11]	Potency [12]	Potency [13]	Potency [14]	outcome [15]	Potency (Aromatase (Homo sapiens))	outcome [16]	outcome [17]	outcome [18]	outcome [19]
CC[C@@]1(c2ccccc2)NC(=O)N(C)C1=O	inactive	inactive	inactive	inactive	inactive	inactive	inactive	inactive	inactive	inactive	inactive	inactive	inactive	inactive	inactive	inactive	inactive			
CC(=O)OC1CCC(C(C)(C)C)CC1 (stereo not given)	inactive	inactive	inactive	inactive	inactive	inactive	inactive	inactive	inactive	inactive	inactive	inactive	inactive	inactive	inactive	inactive	inactive	inactive	inactive	inactive
C=CCN1CCc2nc(N)sc2CC1	inactive	inactive	inactive	inactive	inactive	inactive		inactive	inactive		inactive				inactive	inactive	inactive	inactive	inactive	inactive
CCCCCCCOC(C)=O	inactive	inactive	inactive	inactive	inactive	inactive	inactive	inactive	inactive	inactive	inactive	inactive	48.6 µM (active)	inactive	inactive	inactive	inactive			
O=C(O)CCCCCCCCCC(=O)O	inactive	30.6 µM (active)	34.4 µM (active)	27.3 µM (active)	inactive				inactive	inactive	inactive	inactive	inactive	inactive	inactive	inactive	inactive			inactive
O=C1c2ccccc2C(=O)N1CO	inactive	inactive	inactive	inactive	inactive	inactive	inactive	inactive	inactive	inactive	inactive	inactive	inactive	inactive	inactive	inactive	inactive	inactive	inactive	inactive
CC(C)(C)OC(=O)c1ccccc1C(=O)O	inactive	inactive	inactive	inactive	inactive	inactive	inactive	inactive	inactive	inactive	inactive	inactive	inactive	inactive	inactive	inactive	inactive			
Cc1ccccc1C#N	inactive	inactive	inactive	inactive	inactive	inactive	inactive	inactive	inactive	inactive	inactive	inactive	inactive	inactive	inactive	inactive	inactive			
CCCCCCCCCCCCCCCC(=O)OC	inactive	inactive	inactive	inactive	inactive	inactive	inactive	inactive	inactive	inactive	inactive	inactive	inactive	inactive	inactive	inactive	inactive			
N#Cc1ccccc1C#N	inactive	inactive	inactive	inactive	inactive	inactive	inactive	inactive	inactive	inactive	inactive	inactive	inactive	inactive	inactive	inactive	inactive	inactive	inactive	inactive
CCCCCCCCCCCCCC(=O)OCC	inactive	inactive	inactive	inactive	inactive	inactive	inactive	inactive	inactive	inactive	inactive	inactive	inactive	inactive	inactive	inactive	inactive			
CCCc1ccc(O)c(OC)c1	inactive	inactive	inactive	inactive	inactive	inactive	inactive	inactive	inactive	inactive	inactive	inactive	inactive	inactive	inactive	inactive	inactive			
C/C(Cl)=C/CCl	inactive	inactive	inactive	inactive	inactive	inactive	inactive	inactive	inactive		inactive	inactive			inactive	inactive	inactive	inactive	inactive	
CC(CC(=O)Cl)CC(C)(C)C (stereo not given)	inactive	inactive	inactive	inactive	inactive	inactive	inactive	inactive	inactive	inactive	inactive	inactive	inactive	inactive	inactive	inactive	inactive			
O=C(O)Cc1c(Cl)ccc(Cl)c1Cl	inactive	inactive	inactive	inactive	inactive	inactive	inactive	inactive	inactive	inactive	inactive	inactive	inactive	inactive	inactive	inactive	inactive			
CCCCCCCCC1CO1 (stereo not given)	inactive	inactive	inactive	inactive	inactive	inactive	inactive	inactive	inactive		inactive				inactive	inactive	inactive	inactive	inactive	inactive
